Where “and” joins values, the source holds several entries; their conditions need not be identical. Identical values can stand only once. Results filed as inconclusive are left out. The source holds several records for some structures; these can differ, active in one and inactive in another. Calls of active or inactive are those of the source. The calls were made as follows, unless noted: active = hit-call score of the fitted dose curve at least 0.9, where 1 is the maximum; inactive = score below 0.9.
Assays:
[1] = biological target: Retinoic acid receptor RXR-alpha (Homo sapiens) (UniProt P19793); assay: ATG_RXRa_TRANS: Attagene TRANS-FACTORIAL HepG2 Assay for human Retinoid X Receptor alpha (RXRa) (AID 2283012; active = hit-call score of the fitted dose curve at least 0.9, where 1 is the maximum)
How it was run: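 TRANS format reporting activity of exogenous RXRa-Gal4 chimera in transiently transfected HepG2, 24 h exposure. Reporter transcripts quantified by RT-PCR with capillary electrophoresis, with gain of signal scored relative to DMSO.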

[2] = biological target: human Retinoid X Receptor beta (RXRb), RXRB (gene 6257) (UniProt P28702); assay: ATG_RXRb_TRANS: Attagene TRANS-FACTORIAL HepG2 Assay for human Retinoid X Receptor beta (RXRb) (AID 2283013; active = hit-call score of the fitted dose curve at least 0.9, where 1 is the maximum)
How it was run: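 Readout is reporter transcript induction after 24 h dosing. It is measured by RT-PCR of total RNA followed by fluorescent capillary electrophoresis. HepG2 liver cells carry transfected multiple reporter units driven by an exogenous RXRb-Gal4 fusion; activity is relative to DMSO.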

[3] = biological target: human Thyroid Receptor alpha (THRa1), THRA (gene 7067) (UniProt P10827); assay: ATG_THRa1_TRANS: Attagene TRANS-FACTORIAL HepG2 Assay for human Thyroid Receptor alpha (THRa1) (AID 2283014; active = hit-call score of the fitted dose curve at least 0.9, where 1 is the maximum)
How it was run: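 Reporter transcript induction, read by capillary electrophoresis of 6-FAM-labelled RT-PCR products, reflects activity of a transfected THRa1-Gal4 fusion in HepG2 liver cells. Cells were dosed for 24 h; activity was fitted in the positive direction against DMSO.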

[4] = read-out: E-selectin (Homo sapiens) (UniProt P16581); assay: BSK_3C_Eselectin: BioMAP Diversity Plus: 3C Assay for Eselectin Biomarker Activity (AID 2283015); conditions: primary human endothelial cells (HUVEC); actives raise or lower the signal
How it was run: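 ELISA read-out of E-selectin on endothelial monolayers after 24 h chemical treatment. Human umbilical vein primary cells served as the system, with DMSO defining baseline activity for bidirectional fitting.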

[5] = read-out: Interleukin-1 alpha (IL1a), IL1A (gene 3552); assay: BSK_BE3C_IL1a: BioMAP Diversity Plus: BE3C Assay for Interleukin-1 alpha (IL1a) Biomarker Activity (AID 2283016); conditions: primary human bronchial epithelial cells; actives raise or lower the signal
How it was run: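 IL-1a measured by ELISA after 24 h treatment of human primary bronchial epithelial cells, with gain or loss of signal fitted versus DMSO. Parallel cultures stained with SRB gauge overt cytotoxicity.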

[6] = read-out: Monocyte Chemoattractant Protein-1 (MCP1), CCL2 (gene 6347); assay: BSK_3C_MCP1: BioMAP Diversity Plus: 3C Assay for Monocyte Chemoattractant Protein-1 (MCP1) Biomarker Activity (AID 2283017); conditions: primary human endothelial cells (HUVEC); actives raise or lower the signal
How it was run: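 ELISA read-out of MCP-1 from human umbilical vein endothelial cell cultures harvested 24 h post-dosing. Gain or loss of signal was fitted relative to DMSO.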

[7] = read-out: Monocyte Chemoattractant Protein-1 (MCP1), CCL2 (gene 6347); assay: BSK_4H_MCP1: BioMAP Diversity Plus: 4H Assay for Monocyte Chemoattractant Protein-1 (MCP1) Biomarker Activity (AID 2283018); conditions: primary human endothelial cells (HUVEC); actives raise or lower the signal
How it was run: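 ELISA of MCP-1 (CCL2) 24 h after chemical dosing of HUVEC in the BioMAP 4H system. Gain or loss versus DMSO fitted; parallel SRB staining (560 nm) tracked overt cytotoxicity.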

[8] = read-out: Human Leukocyte Antigen - DR isotype (HLADR), HLA-DRA (gene 3122); assay: BSK_3C_HLADR: BioMAP Diversity Plus: 3C Assay for Human Leukocyte Antigen - DR isotype (HLADR) Biomarker Activity (AID 2283019); conditions: primary human endothelial cells (HUVEC); actives raise or lower the signal
How it was run: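 ELISA readout of surface HLA-DR on human umbilical vein endothelium, taken 24 h after chemical treatment. Gain- and loss-of-signal were both fitted relative to DMSO.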

[9] = read-out: Interleukin-8 (IL8), CXCL8 (gene 3576); assay: BSK_3C_IL8: BioMAP Diversity Plus: 3C Assay for Interleukin-8 (IL8) Biomarker Activity (AID 2283020); conditions: primary human endothelial cells (HUVEC); actives raise or lower the signal
How it was run: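 IL-8 was measured by ELISA in HUVEC cultures 24 h after chemical dosing, with gain or loss of signal fitted relative to DMSO. Parallel SRB total-protein staining tracked overt cytotoxicity.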

[10] = read-out: Monokine induced gamma interferon (MIG), CXCL9 (gene 4283); assay: BSK_3C_MIG: BioMAP Diversity Plus: 3C Assay for Monokine induced gamma interferon (MIG) Biomarker Activity (AID 2283021); conditions: primary human endothelial cells (HUVEC); actives raise or lower the signal;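 as to AC50: MIG protein level measured by immunoassay in the treated endothelial cultures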
How it was run: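 ELISA measurement of MIG in human umbilical vein endothelial cells 24 h after treatment. Cytotoxicity tracked by SRB staining in parallel cultures; gain or loss of signal fitted relative to DMSO.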

Measured: AC50

human Thyroid Receptor alpha (THRa1), THRA (gene 7067), sequence (P10827 whole entry, looked up, the tested form may be a part): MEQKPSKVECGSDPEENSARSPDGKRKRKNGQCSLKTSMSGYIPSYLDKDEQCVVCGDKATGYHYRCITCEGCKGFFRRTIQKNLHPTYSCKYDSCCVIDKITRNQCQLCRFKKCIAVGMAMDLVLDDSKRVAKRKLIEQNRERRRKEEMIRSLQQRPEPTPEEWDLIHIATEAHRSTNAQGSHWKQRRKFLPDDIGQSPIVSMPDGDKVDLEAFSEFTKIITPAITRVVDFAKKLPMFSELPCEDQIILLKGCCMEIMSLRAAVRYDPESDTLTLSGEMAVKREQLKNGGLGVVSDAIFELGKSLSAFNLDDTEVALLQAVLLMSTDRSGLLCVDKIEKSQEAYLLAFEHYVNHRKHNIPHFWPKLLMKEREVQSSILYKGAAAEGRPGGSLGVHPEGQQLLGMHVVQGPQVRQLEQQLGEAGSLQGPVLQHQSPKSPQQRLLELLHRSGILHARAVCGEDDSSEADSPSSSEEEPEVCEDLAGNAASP
E-selectin (Homo sapiens), sequence (P16581 whole entry, looked up): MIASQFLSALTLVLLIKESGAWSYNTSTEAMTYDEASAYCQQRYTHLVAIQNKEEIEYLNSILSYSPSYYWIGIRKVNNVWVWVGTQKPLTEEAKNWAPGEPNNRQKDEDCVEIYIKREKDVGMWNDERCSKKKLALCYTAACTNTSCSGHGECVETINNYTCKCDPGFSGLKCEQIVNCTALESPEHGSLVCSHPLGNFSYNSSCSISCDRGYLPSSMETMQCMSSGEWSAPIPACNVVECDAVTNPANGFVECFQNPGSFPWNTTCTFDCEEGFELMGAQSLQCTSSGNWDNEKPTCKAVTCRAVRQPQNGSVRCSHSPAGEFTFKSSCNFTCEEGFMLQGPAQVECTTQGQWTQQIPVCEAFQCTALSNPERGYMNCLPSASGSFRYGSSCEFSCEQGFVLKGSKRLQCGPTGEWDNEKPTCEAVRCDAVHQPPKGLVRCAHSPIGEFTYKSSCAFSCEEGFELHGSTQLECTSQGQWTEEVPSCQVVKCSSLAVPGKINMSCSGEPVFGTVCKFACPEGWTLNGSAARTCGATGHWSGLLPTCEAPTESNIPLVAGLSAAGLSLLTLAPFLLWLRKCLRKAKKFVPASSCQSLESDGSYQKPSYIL
Retinoic acid receptor RXR-alpha (Homo sapiens), sequence (P19793 whole entry, looked up, the tested form may be a part): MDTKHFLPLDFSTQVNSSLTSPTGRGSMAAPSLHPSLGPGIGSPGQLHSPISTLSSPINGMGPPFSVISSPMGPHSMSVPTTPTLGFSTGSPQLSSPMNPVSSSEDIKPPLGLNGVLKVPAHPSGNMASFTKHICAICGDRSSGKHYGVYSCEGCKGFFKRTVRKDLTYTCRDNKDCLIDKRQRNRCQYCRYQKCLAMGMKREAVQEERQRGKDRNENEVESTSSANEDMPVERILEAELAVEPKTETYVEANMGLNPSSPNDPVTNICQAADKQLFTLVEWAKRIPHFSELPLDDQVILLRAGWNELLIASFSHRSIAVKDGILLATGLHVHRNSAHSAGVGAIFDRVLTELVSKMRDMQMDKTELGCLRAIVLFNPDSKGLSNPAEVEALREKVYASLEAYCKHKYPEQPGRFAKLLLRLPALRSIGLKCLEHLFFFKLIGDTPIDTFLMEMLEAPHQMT
human Retinoid X Receptor beta (RXRb), RXRB (gene 6257), sequence (P28702 whole entry, looked up, the tested form may be a part): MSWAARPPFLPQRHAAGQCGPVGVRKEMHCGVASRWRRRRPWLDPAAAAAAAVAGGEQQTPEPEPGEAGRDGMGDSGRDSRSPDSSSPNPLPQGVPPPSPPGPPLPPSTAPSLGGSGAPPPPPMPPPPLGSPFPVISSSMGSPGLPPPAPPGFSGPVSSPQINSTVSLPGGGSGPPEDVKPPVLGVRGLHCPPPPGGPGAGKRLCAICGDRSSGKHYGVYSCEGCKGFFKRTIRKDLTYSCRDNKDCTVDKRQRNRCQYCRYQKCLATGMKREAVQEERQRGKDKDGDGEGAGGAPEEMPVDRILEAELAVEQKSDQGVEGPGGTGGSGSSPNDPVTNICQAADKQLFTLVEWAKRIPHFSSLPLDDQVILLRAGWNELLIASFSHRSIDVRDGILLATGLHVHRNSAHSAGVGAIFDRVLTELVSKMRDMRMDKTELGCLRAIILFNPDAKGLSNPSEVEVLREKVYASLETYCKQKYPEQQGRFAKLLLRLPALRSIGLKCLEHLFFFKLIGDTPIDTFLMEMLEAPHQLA

COc1ccc(C(c2ccc(OC)cc2)C(Cl)(Cl)Cl)cc1
active: [4] 25.6 µM | [6] 26.4 µM | [7] 13.3 µM | [8] 25.8 µM | [9] 24.9 µM
inactive: [1] | [2] | [3] | [5] | [10]

CCOC(=O)CC(SP(=S)(OC)OC)C(=O)OCC (centres undefined)
inactive: [1] | [2] | [4] | [5] | [6] | [7] | [9] | [10]
active: [2] 63.4 µM | [8] 20 µM

CON(C)C(=O)Nc1ccc(Cl)c(Cl)c1
inactive: [1] | [2] | [3] | [4] | [5] | [6] | [7] | [8] | [9] | [10]
active: [3] 5.27 µM

O=C(Nc1ccccc1)Nc1ccnc(Cl)c1
active: [6] 9.83 µM | [7] 20 µM | [8] 20 µM
inactive: all other assays above

CCCCOC(=O)c1ccccc1C(=O)OCCCC
inactive: [1] | [2] | [4] | [5] | [6] | [7] | [8] | [9] | [10]
active: [2] 64.6 µM and 65.2 µM and 68.9 µM | [3] 39.6 µM and 35.1 µM and 2.44 µM | [7] 26.4 µM

CCCCC(CC)COC(=O)c1ccccc1C(=O)OCC(CC)CCCC (centres undefined)
active: [7] 14 µM | [8] 15.5 µM
inactive: all other assays above

CO/C=C(/C(=O)OC)c1ccccc1Oc1cc(Oc2ccccc2C#N)ncn1
inactive: [1] | [2] | [3] | [5] | [7] | [10]
active: [3] 12.2 µM | [6] 29 µM [middle of 4 runs] | [7] 21.1 µM | [8] 19.6 µM [middle of 4 runs] | [10] 38.1 µM and 33.2 µM and 32.7 µM

CCOP(=S)(OCC)SCn1c(=O)oc2cc(Cl)ccc21
inactive: all assays above

COC(=O)C=C(C)OP(=O)(OC)OC
inactive: all assays above

CCCN(CCC)c1c([N+](=O)[O-])cc(S(N)(=O)=O)cc1[N+](=O)[O-]
inactive: [1] | [2] | [3]
active: [4] 37.1 µM [middle of 4 runs] | [5] 39.6 µM [middle of 4 runs] | [6] 36 µM [middle of 4 runs] | [7] 34.4 µM [middle of 4 runs] | [8] 38.6 µM [middle of 4 runs] | [9] 34.2 µM [middle of 4 runs] | [10] 39 µM and 41.1 µM and 35.7 µM

CCCCNC(=O)OCC#CI
active: [4] 31.6 µM and 31.8 µM | [5] 33.7 µM and 29.6 µM | [6] 24.9 µM and 19.2 µM | [7] 26 µM and 14.8 µM | [8] 8.66 µM and 11 µM | [9] 26.2 µM and 28.9 µM | [10] 32.3 µM and 34.4 µM
inactive: [1] | [2] | [3]

N#Cc1cc(Br)c(O)c(Br)c1
active: [7] 14.3 µM | [8] 28 µM
inactive: all other assays above

COC(=O)N(OC)c1ccccc1COc1ccn(-c2ccc(Cl)cc2)n1
active: [3] 3.06 µM | [4] 5.33 µM | [6] 19 µM | [7] 7.63 µM | [8] 7.6 µM | [9] 13.5 µM
inactive: [1] | [2] | [5] | [10]

OC(c1ccc(Cl)cc1)(c1cncnc1)c1ccccc1Cl (centres undefined)
active: [7] 16.6 µM | [8] 10.8 µM
inactive: all other assays above

N#Cc1nn(-c2c(Cl)cc(C(F)(F)F)cc2Cl)c(N)c1S(=O)C(F)(F)F (centres undefined)
active: [3] 48.7 µM | [4] 20 µM | [6] 30.5 µM | [7] 23.1 µM | [8] 14 µM | [9] 27.8 µM
inactive: [1] | [2] | [5] | [10]

CCCC1COC(Cn2cncn2)(c2ccc(Cl)cc2Cl)O1 (centres undefined)
inactive: all assays above

COc1cnc(OC)n2nc(NS(=O)(=O)c3c(OCC(F)F)cccc3C(F)(F)F)nc12
inactive: [1] | [2] | [3] | [4] | [5] | [6] | [7] | [8] | [9] | [10]
active: [9] 0.016 µM

C=CC1(C)OC(=O)N(c2cc(Cl)cc(Cl)c2)C1=O (centres undefined)
inactive: all assays above

C=CCC1=C(C)C(OC(=O)C2C(C=C(C)C)C2(C)C)CC1=O (centres undefined)
active: [2] 22.1 µM | [4] 30.3 µM [middle of 4 runs] | [6] 33.1 µM and 33.5 µM | [7] 21 µM and 34.3 µM | [8] 32.2 µM and 28 µM and 29.1 µM | [9] 32.3 µM [middle of 4 runs] | [10] 31.7 µM
inactive: [1] | [2] | [3] | [5] | [7] | [10]

Oc1ccccc1-c1ccccc1
active: [2] 56.3 µM and 26.8 µM
inactive: all other assays above

CC(C)C1(C)N=C(c2nc3ccccc3cc2C(=O)O)NC1=O (centres undefined)
inactive: all assays above

O=C(O)c1nc(Cl)ccc1Cl
inactive: all assays above

Fc1ccc(Oc2ccnc3cc(Cl)cc(Cl)c23)cc1
inactive: [1] | [2] | [3]
active: [4] 32.3 µM | [5] 30.7 µM | [6] 30.4 µM | [7] 22.1 µM | [8] 25.1 µM | [9] 31.5 µM | [10] 31.2 µM

COc1nc(C)nc(NC(=O)NS(=O)(=O)c2ccccc2CCC(F)(F)F)n1
active: [8] 20 µM
inactive: [1] | [2] | [3] | [4] | [5] | [6] | [7] | [8] | [9] | [10]

Source: PubChem BioAssay (EPA / NIEHS)
